# Laboratory results published in PubChem BioAssay (NCI).
# The panel holds about 79,000 compounds, 15% with a hit somewhere; the sample as a whole holds those more often. A number with no mark means an inactive call. Active and inactive are the calls of the source. No stated cut-off is given here; in the data, active means growth inhibition above about 70%; inactive means the rest.
# Tests used:
# [1] = NCI Yeast Anticancer Drug Screen. Data for the rad50 strain (AID 155);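 further: 0% = growth of vehicle-only cultures of the same strain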; conditions: S. cerevisiae rad50 strain growth inhibition, hits give high values
# Summary of the method: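 DNA repair mutant yeast, compound exposure, growth read-out; inhibition is taken relative to vehicle.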
# [2] = NCI Yeast Anticancer Drug Screen. Data for the mec2-1 strain (AID 157); conditions: S. cerevisiae mec2-1 strain, hits give high values
# Summary of the method: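 Mutant yeast (mec2-1) grown with compound; growth inhibition relative to vehicle control reported.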
# [3] = NCI Yeast Anticancer Drug Screen. Data for the sgs1 mgt1 strain (AID 161);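 further: 0% = growth of cultures given vehicle only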; conditions: S. cerevisiae sgs1 mgt1 strain, hits give high values
# Summary of the method: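 This yeast growth screen uses a strain with defined DNA-repair lesions; compound-treated growth is compared with vehicle-treated growth.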
# [4] = NCI Yeast Anticancer Drug Screen. Data for the cln2 rad14 strain (AID 165);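 further: 0% = growth equal to vehicle treated cultures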; conditions: S. cerevisiae cln2 rad14 strain, hits give high values
# Summary of the method: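 Readout is yeast growth inhibition versus vehicle-treated controls, using a strain with cln2 and rad14 alterations exposed to compound.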
# [5] = NCI Yeast Anticancer Drug Screen. Data for the bub3 strain (AID 167); conditions: S. cerevisiae bub3 mutant strain, hits give high values
# Summary of the method: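 In this screen, a yeast mutant lacking normal mitotic checkpoint function is challenged with compound. Relative growth versus vehicle gives the inhibition value.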
# [6] = NCI Yeast Anticancer Drug Screen. Data for the mlh1 rad18 strain (AID 175); conditions: S. cerevisiae mlh1 rad18 strain growth inhibition, hits give high values
# Summary of the method: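 Genetically defined yeast (DNA repair-deficient) exposed to compounds; growth inhibition determined relative to vehicle.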
# [7] = at 5.0 µM (retest, dose inferred, filed as 0.5)
# [8] = at 50.0 µM (retest, dose inferred, filed as 5.0)
SMILES,"growth inhibition [1, 7] [%]","growth inhibition [1, 8]",growth inhibition ([1]; at 50.0 µM),"growth inhibition [2, 7] [%]","growth inhibition [2, 8]",growth inhibition ([2]; at 50.0 µM),"growth inhibition [3, 7] [%]","growth inhibition [3, 8]",growth inhibition ([3]; at 50.0 µM),"growth inhibition [4, 7] [%]","growth inhibition [4, 8]",growth inhibition ([4]; at 50.0 µM),"growth inhibition [5, 7] [%]","growth inhibition [5, 8]",growth inhibition ([5]; at 50.0 µM),"growth inhibition [6, 7] [%]","growth inhibition [6, 8]",growth inhibition ([6]; at 50.0 µM)
COc1cc(/C=C2\S/C(=N/Nc3nc(-c4ccc(Br)cc4)cs3)NC2=O)cc(OC)c1OC,-2,67%,84.8% (active),-23,74% (active),76.2% (active),-9,86% (active),97.8% (active),-6,71% (active),80.2% (active),31,97% (active),95.3% (active),2,75% (active),91.5% (active)
O=C1NC(c2ccccc2)(c2cccs2)C(=O)N1C1c2ccccc2Oc2ccccc21 (configuration not stated),0,87% (active),90.3% (active),-11,92% (active),84.7% (active),-18,92% (active),91% (active),-7,84% (active),84.2% (active),-5,91% (active),86.8% (active),21,87% (active),87.4% (active)
CC1=C/C(=C\C=C2/N(C)c3c(C)cccc3C2(C)C)C(=O)c2ncccc21,28,98% (active),94.2% (active),28,99% (active),29.7%,19,98% (active),70.8% (active),9,98% (active),24.6%,49,98% (active),64.6%,45,98% (active),63.2%
O=C(O)CCCc1ccc2c(c1)CC1(C2)Cc2ccc(CCCC(=O)O)cc2C1,28,44%,-38%,21,33%,2.15%,27,38%,-28.3%,22,27%,8.65%,20,29%,9.45%,28,45%,-5.8%
CS(=O)(=O)OCCN(CCOS(C)(=O)=O)c1ccc(C=Nc2ccc(-c3cnc(-c4ccc(Cl)cc4)s3)cc2)c(Cl)c1,1,84% (active),90% (active),-3,91% (active),95% (active),3,90% (active),93.8% (active),-6,90% (active),90.5% (active),3,92% (active),92.3% (active),0,89% (active),92.3% (active)
Cc1cccc2c1C1c3c(C)cccc3C(O)CC1CC2O (configuration not stated),15,3%,36.5%,-6,-4%,23.1%,-2,45%,42.4%,-18,-1%,30.1%,-10,4%,33.5%,1,28%,39.8%
COc1ccc(-c2c(-c3ccccc3)c(C)nc3nc(SC)nc(SC)c23)cc1OC,24,95% (active),95% (active),0,96% (active),95% (active),12,97% (active),94.2% (active),-2,92% (active),94.7% (active),-20,94% (active),94.6% (active),2,96% (active),94.6% (active)
O=C(Nc1ccc(Cl)cc1)c1cccc([N+](=O)[O-])c1O,9,13%,32.8%,5,11%,-8.45%,8,11%,70.8% (active),-3,34%,-22%,6,10%,-5%,7,16%,11.2%
CCOC(=O)c1cc(NC(=O)c2cc(NC(=O)c3cc(NC(=O)c4c(-c5ccccc5)noc4C)cn3C)cn2C)cn1C,3,56%,50.3%,-3,54%,56.8%,2,86% (active),59.1%,-5,29%,14.8%,-4,46%,36.1%,0,67%,51.3%
